Experimental data reported in PubChem BioAssay (EPA / NIEHS).
Results filed as inconclusive are left out. Calls of active or inactive are those of the source. How the source made its calls, unless noted: active means hit-call score of the fitted dose curve at least 0.9, where 1 is the maximum; inconclusive means response in the unintended direction; inactive means score below 0.9.

Legend:
[1] = ATG_TGFb_CIS: Attagene CIS-FACTORIAL HepG2 Assay for human Transforming Growth Factor (TGF) (AID 2282967; active means hit-call score of the fitted dose curve at least 0.9, where 1 is the maximum; inactive means score below 0.9); conditions: HepG2 Attagene CIS TGFb reporter, mRNA transcription; actives raise or lower the signal
Method in brief: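 Liver HepG2 line, cis-factorial reporter panel, 24 h dosing. Quantitation: RT-PCR products labeled with 6-FAM, cut with HpaI, resolved by capillary electrophoresis; DMSO-referenced bidirectional analysis.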

[2] = ATG_VDRE_CIS: Attagene CIS-FACTORIAL HepG2 Assay for human Vitamin D Receptor Element (VDRE) (AID 2282968; active means hit-call score of the fitted dose curve at least 0.9, where 1 is the maximum; inactive means score below 0.9); conditions: HepG2 VDRE cis-reporter transcription, actives raise or lower the signal
Method in brief: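 Compounds were applied for 24 h to HepG2 cells transfected with promoter-regulated reporter units. Total RNA was reverse-transcribed, and reporter amplicons were fluorescently labelled and sized by capillary electrophoresis.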

[3] = target: Nuclear receptor subfamily 1 group I member 3 (Homo sapiens) (UniProt Q14994); experiment: ATG_CAR_TRANS: Attagene TRANS-FACTORIAL HepG2 Assay for human Constitutive Androstane Receptor (CAR) (AID 2282969); conditions: HepG2 Attagene TRANS-FACTORIAL CAR reporter;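 further: activators raise reporter mRNA above DMSO so AC50 marks induction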
Method in brief: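 Transiently transfected HepG2, multiplex TRANS reporters (CAR-Gal4 chimera driving GAL4-UAS reporter). 24 h dosing. Readout: reporter transcript by RT-PCR + capillary electrophoresis, fluorescence intensity; positive direction vs DMSO.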

[4] = target: X-box-binding protein 1 (Homo sapiens) (UniProt P17861); experiment: ATG_Xbp1_CIS: Attagene CIS-FACTORIAL HepG2 Assay for human X-box Binding Protein 1 (XBP1) (AID 2282972; active means hit-call score of the fitted dose curve at least 0.9, where 1 is the maximum; inactive means score below 0.9); conditions: HepG2 XBP1 cis-element reporter, Attagene multiplex; actives raise or lower the signal
Method in brief: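 Human hepatoma HepG2, cis-element reporter system, 24 h treatment; mRNA quantified by RT-PCR/CE fluorescence; fit relative to DMSO.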

[5] = ATG_M_19_TRANS: Attagene TRANS-FACTORIAL HepG2 Assay for M19 Transcription Factor (Internal Marker) (AID 2282974); conditions: HepG2 Attagene TRANS-FACTORIAL M19 internal marker reporter
Method in brief: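 Multiplexed TRANS format: HepG2 liver cells bearing transient GAL4-UAS reporter units, chemical treatment 24 h, reporter transcripts quantified by RT-PCR plus capillary electrophoresis. DMSO defines baseline.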

[6] = target: Glucocorticoid receptor (Homo sapiens) (UniProt P04150); experiment: ATG_GR_TRANS: Attagene TRANS-FACTORIAL HepG2 Assay for human Glucocorticoid Receptor (GR) (AID 2282978); conditions: HepG2 Attagene TRANS GR reporter, mRNA transcription;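 further: activators score as hits since higher reporter transcript over DMSO is fitted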
Method in brief: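 Transiently transfected HepG2 cells express chimeric NR-GAL4 proteins acting on GAL4-UAS reporter units. Compounds are applied for 24 h. mRNA induction over DMSO is measured by capillary electrophoresis.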

[7] = ATG_GAL4_TRANS: Attagene TRANS-FACTORIAL HepG2 Assay for GAL4 (Internal Marker) (AID 2282976); conditions: HepG2 Attagene TRANS GAL4 internal marker reporter
Method in brief: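 Fluorescence from capillary electrophoresis of labelled RT-PCR products quantifies reporter mRNA induction after 24 h dosing of HepG2 cells carrying transfected GAL4-UAS reporter transcription units. Vehicle DMSO serves as baseline.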

[8] = target: Oxysterols receptor LXR-beta (Homo sapiens) (UniProt P55055); experiment: ATG_LXRb_TRANS: Attagene TRANS-FACTORIAL HepG2 Assay for human Liver X Receptor beta (LXRb) (AID 2282981); conditions: HepG2 Attagene TRANS GAL4-LXRb reporter, mRNA
Method in brief: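 Multiplexed reporter assay, HepG2, 24 h dosing. Fluorescence of labelled RT-PCR products after capillary electrophoresis gives transcript level; positive fitting direction relative to DMSO.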

[9] = target: Bile acid receptor (Homo sapiens) (UniProt Q96RI1); experiment: ATG_FXR_TRANS: Attagene TRANS-FACTORIAL HepG2 Assay for Farnesoid X Receptor (FXR) (AID 2282979); conditions: HepG2 Attagene TRANS FXR-GAL4 reporter transcription;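 further: hits raise reporter mRNA above DMSO so AC50 marks FXR activation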
Method in brief: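 Chimeric FXR-GAL4 activity in transiently transfected human HepG2 liver cells is scored as induction of reporter mRNA after 24 h of dosing. Detection uses RT-PCR with fluorescent labelling and capillary electrophoresis, with DMSO serving as baseline.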

[10] = target: Estrogen receptor (Homo sapiens) (UniProt P03372); experiment: ATG_ERa_TRANS: Attagene TRANS-FACTORIAL HepG2 Assay for human Estrogen Receptor alpha (ERa) (AID 2282970); conditions: HepG2 Attagene TRANS ERa GAL4 reporter, mRNA
Method in brief: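 Transfected HepG2 cells carrying GAL4-UAS-driven reporter units were dosed for 24 hours. Total RNA was reverse-transcribed, reporter sequences PCR-amplified, FAM-labelled, HpaI-digested and resolved by capillary electrophoresis. Increases over DMSO control defined activity.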

Measured: AC50

Sequence of Estrogen receptor (Homo sapiens) (P03372 whole entry, looked up, the tested form may be a part): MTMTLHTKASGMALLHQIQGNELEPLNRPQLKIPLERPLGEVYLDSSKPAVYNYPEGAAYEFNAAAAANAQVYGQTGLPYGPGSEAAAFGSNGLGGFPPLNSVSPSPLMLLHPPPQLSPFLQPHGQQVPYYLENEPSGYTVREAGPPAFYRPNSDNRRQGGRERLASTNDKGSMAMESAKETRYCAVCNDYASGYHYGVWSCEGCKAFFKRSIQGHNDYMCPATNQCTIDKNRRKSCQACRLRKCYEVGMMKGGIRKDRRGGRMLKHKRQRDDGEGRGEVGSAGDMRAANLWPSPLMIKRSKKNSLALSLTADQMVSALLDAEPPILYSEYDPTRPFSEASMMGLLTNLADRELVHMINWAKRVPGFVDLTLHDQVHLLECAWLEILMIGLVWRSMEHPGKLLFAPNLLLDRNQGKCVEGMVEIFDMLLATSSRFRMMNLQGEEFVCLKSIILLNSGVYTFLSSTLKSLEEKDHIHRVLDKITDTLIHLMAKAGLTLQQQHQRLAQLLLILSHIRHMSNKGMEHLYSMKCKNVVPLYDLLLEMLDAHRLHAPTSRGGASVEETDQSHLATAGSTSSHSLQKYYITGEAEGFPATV
Sequence of Glucocorticoid receptor (Homo sapiens) (P04150 whole entry, looked up, the tested form may be a part): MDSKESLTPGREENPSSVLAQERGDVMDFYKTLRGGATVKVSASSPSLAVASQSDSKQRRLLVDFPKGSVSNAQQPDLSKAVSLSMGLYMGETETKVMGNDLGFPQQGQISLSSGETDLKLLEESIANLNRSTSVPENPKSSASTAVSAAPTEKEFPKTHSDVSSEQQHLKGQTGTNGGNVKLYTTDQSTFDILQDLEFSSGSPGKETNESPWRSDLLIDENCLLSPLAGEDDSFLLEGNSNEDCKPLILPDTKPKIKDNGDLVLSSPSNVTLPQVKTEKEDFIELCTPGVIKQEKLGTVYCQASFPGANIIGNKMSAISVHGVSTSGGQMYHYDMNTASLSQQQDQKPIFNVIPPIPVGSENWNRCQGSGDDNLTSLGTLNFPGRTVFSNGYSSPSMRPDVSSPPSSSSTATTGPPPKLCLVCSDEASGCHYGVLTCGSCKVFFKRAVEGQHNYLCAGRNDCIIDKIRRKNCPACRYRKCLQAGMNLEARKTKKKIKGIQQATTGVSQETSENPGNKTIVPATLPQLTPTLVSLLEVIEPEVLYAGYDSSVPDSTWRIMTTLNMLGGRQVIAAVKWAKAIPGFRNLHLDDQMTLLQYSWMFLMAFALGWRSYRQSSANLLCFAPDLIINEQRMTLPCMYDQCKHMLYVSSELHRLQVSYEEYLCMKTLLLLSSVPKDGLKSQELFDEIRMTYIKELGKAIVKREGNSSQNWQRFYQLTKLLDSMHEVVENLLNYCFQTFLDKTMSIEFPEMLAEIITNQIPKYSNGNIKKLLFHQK
Sequence of Bile acid receptor (Homo sapiens) (Q96RI1 whole entry, looked up, the tested form may be a part): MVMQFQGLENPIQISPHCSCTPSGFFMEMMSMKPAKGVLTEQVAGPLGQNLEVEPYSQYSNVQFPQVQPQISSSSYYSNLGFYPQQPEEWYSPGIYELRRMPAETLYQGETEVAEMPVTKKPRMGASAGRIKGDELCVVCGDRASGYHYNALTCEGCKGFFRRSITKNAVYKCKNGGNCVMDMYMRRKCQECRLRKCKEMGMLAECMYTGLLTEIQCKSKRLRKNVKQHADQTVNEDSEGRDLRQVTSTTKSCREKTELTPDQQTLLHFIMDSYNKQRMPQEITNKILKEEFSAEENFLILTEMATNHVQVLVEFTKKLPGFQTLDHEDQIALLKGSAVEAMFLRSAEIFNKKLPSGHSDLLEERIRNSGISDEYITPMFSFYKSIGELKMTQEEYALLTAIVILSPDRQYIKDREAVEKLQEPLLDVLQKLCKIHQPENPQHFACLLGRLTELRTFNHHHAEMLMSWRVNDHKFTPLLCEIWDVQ
Sequence of X-box-binding protein 1 (Homo sapiens) (P17861 whole entry, looked up): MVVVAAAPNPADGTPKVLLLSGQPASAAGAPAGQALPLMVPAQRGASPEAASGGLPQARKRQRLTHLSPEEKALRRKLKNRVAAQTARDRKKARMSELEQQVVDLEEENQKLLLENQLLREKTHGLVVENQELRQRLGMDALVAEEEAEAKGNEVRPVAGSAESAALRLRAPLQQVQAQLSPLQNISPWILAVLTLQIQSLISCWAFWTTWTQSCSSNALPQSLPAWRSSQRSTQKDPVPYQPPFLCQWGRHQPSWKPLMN
Sequence of Oxysterols receptor LXR-beta (Homo sapiens) (P55055 whole entry, looked up, the tested form may be a part): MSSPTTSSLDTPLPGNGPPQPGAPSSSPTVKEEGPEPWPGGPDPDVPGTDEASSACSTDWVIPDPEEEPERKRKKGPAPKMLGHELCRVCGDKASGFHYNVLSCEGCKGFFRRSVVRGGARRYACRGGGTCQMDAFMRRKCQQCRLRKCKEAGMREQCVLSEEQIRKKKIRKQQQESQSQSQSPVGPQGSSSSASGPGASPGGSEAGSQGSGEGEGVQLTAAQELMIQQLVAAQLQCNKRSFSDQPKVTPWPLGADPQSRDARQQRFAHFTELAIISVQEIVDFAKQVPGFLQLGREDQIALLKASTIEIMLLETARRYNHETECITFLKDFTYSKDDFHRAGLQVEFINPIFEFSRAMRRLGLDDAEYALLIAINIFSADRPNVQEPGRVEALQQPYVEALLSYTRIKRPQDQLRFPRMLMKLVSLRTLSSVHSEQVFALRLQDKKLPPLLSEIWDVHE
Sequence of Nuclear receptor subfamily 1 group I member 3 (Homo sapiens) (Q14994 whole entry, looked up, the tested form may be a part): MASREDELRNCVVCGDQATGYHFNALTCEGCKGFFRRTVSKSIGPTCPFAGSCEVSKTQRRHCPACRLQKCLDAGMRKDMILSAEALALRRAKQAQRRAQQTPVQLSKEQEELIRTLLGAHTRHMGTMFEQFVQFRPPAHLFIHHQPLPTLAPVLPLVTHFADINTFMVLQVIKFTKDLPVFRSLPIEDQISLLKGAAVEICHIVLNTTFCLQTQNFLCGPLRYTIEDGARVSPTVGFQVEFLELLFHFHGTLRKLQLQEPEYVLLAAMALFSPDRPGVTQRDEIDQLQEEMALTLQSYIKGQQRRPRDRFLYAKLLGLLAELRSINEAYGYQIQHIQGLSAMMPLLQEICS

CCCC(=O)OCC
inactive: [1] | [2] | [3] | [4] | [5] | [6]

Cc1ccc(C)c(O)c1
inactive: [1] | [2] | [3] | [4]

CCOC(=O)CC(CC(=O)OCC)(OC(C)=O)C(=O)OCC
inactive: [1] | [2] | [3] | [5]

CC(=O)c1ccc2c(c1)[C@H](NC(=O)c1ccc(F)cc1)[C@@H](O)C(C)(C)O2
inactive: [1] | [2] | [3] | [4] | [7] | [6] | [8]

CCc1cc(SCc2sc(-c3ccc(C(F)(F)F)cc3)nc2CN2CCN(c3ccc(OC)cc3)CC2)ccc1OCC(=O)O
inactive: [1] | [3] | [9] | [8]
active: [2] 16.5 µM

C1=CCCC=CCCC=CCC1
inactive: [1] | [2] | [3] | [6] | [9]

CNCc1ccc(NC(=O)c2c[nH]c3c2C(=O)CCC3)cc1
inactive: [1] | [2] | [3] | [4] | [5] | [7] | [6] | [8]

O=c1n(CC2CO2)c(=O)n(CC2CO2)c(=O)n1CC1CO1 (centres undefined)
active: [2] 100 µM | [4] 74.9 µM
inactive: [1] | [3] | [10] | [8]

C=CC(=C)CCC=C(C)C
inactive: [1] | [2] | [3] | [10] | [8]

CCCCC(CC)COC(=O)CCCCCCCCC(=O)OCC(CC)CCCC (centres undefined)
inactive: [1] | [2] | [4] | [5] | [6] | [8]

C=CCCCCCCCCC(=O)O
inactive: [1] | [2] | [10] | [4] | [5] | [8]

CC/C(=C\C(=N/O)C(N)=O)C(C)[N+](=O)[O-] (centres undefined)
inactive: [1] | [2] | [10] | [5] | [7] | [6]

COC(=O)c1ccccc1O
inactive: [1] | [4]
active: [2] 26.4 µM | [10] 25.1 µM | [8] 25.5 µM

CC(C)=CCCC(C)=CC=O
inactive: [1] | [10] | [6]
active: [2] 22.2 µM

O=C(O)c1cc(N=Nc2ccc(S(=O)(=O)Nc3ccccn3)cc2)ccc1O
inactive: [1] | [2] | [4] | [5] | [7] | [6]

CCOCCOCCOCCO
inactive: [1] | [2] | [4] | [5] | [7] | [8]

CCOc1cccc(-n2cc(C(=O)N3CCN(c4cc(C(=O)O)c5ccccc5c4)CC3)nc2-c2ccc(C)cc2)c1
inactive: [4] | [5] | [7] | [6] | [9]
active: [1] 151 µM | [2] 27.2 µM

CC[C@H](C)C(=O)O[C@H]1C[C@@H](C)C=C2C=C[C@H](C)[C@H](CC[C@@H]3C[C@@H](O)CC(=O)O3)[C@H]21
active: [2] 4.47 µM
inactive: [1] | [10] | [5] | [6] | [9]

Nc1cccc(N)c1
inactive: [1] | [2] | [4] | [5] | [9] | [8]

O=C(O)c1cccc(Oc2ccccc2)c1
inactive: [1] | [2] | [10] | [4] | [7] | [6]
